# Assay results from PubChem BioAssay (Tox21).
# Where “and” joins values, the source holds several entries; their conditions need not be identical. Equal values may be shown once. Inconclusive results are not listed. Entries that show only a call come without a potency. More than one record can exist for a structure, and the calls need not agree. Calls of active or inactive are those of the source. Unless noted, the call rests on the fitted dose curve; in most records, active means well fitted curve in the direction sought with a large enough effect in the repeat runs; inconclusive means weak or mixed curves; inactive means no such curve, though single readings can be large; an effect the other way counts as inactive or inconclusive.
# Experiments:
# [1] = qHTS assay for small molecule agonists of the p53 signaling pathway (AID 651631; calls by dose curve; further: nearly all actives have a fitted effect of over 15% in size)
# In short: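 We treat p53RE-bla HCT-116 cells with compounds for 16 h at 37 °C, add LiveBLAzer B/G FRET substrate for 2 h at room temperature, and measure fluorescence intensity.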
# [2] = qHTS assay for small molecules that induce genotoxicity in human embryonic kidney cells expressing luciferase-tagged ATAD5 (AID 651632); further: nearly all actives have a fitted effect of over 15% in size
# In short: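 Luminescent reporter readout, HEK293T ATAD5-luc line: 16 hr drug exposure (37C, 5% CO2) followed by Amplite, 30 min RT.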
# [3] = qHTS assay for small molecule agonists of the p53 signaling pathway - cell viability (AID 651633; calls by dose curve; further: nearly all actives have a fitted effect of over 30% in size; further: potency means the concentration at half of the fitted maximal effect)
# In short: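 p53RE-bla cells were treated with compound for 16 hours at 37 C. Cytotoxicity was then measured as CellTiter-Glo luminescence after 30 min at room temperature.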
# [4] = qHTS assay for small molecules that induce genotoxicity in human embryonic kidney cells expressing luciferase-tagged ATAD5 - cell viability (AID 651634; calls by dose curve; further: nearly all actives have a fitted effect of over 25% in size)
# In short: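 Viability read: CellTiter-Fluor fluorescence, 30 min at 37C. Cells: HEK293T, luciferase-tagged ATAD5. Exposure: 15.5 hr, 37C, 5% CO2, compound or DMSO vehicle.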
# [5] = qHTS assay for small molecule disruptors of the mitochondrial membrane potential - cell viability (AID 720634; calls by dose curve; further: nearly all actives have a fitted effect of over 20% in size; further: potency means the concentration at half of the fitted maximal effect)
# In short: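 HepG2, 1 hr compound, 37 C. ATP luminescence via CellTiter-Glo, 30 min RT, same well as m-MPI.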
# [6] = qHTS assay for small molecule disruptors of the mitochondrial membrane potential (AID 720635); further: potency means the concentration at half of the fitted maximal effect
# In short: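 HepG2 cells exposed to compound 1 hr at 37C, then Mito-MPS dye 30 min. Ratio read of aggregate (540/590 nm) versus monomer (490/535 nm) fluorescence.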
# [7] = qHTS assay to test for compound auto fluorescence at 535 nm (green) in HepG2 cells (AID 720675)
# [8] = qHTS assay to test for compound auto fluorescence at 460 nm (blue) in HEK293 cells (AID 720678)
# In short: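 Auto fluorescence in the blue band was quantified as triamterene equivalency. HEK293 cells were seeded at 2,000/well, dosed after a 4-5 hr attachment, and kept overnight at 37C before the 405/460 nm reading.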
# [9] = qHTS assay to test for compound auto fluorescence at 590 nm (red) in HEK293 cells (AID 720679)
# In short: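 Autofluorescence equivalency to Rose Bengal sodium, 540/590nm, in HEK293 cells exposed overnight to 23 nL compound per well.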
# [10] = qHTS assay to test for compound auto fluorescence at 535 nm (green) in HEK293 cells (AID 720680)
# [11] = qHTS assay to test for compound auto fluorescence at 460 nm (blue) in HEK293 cell free culture (AID 720681)
# In short: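 Compounds were added to cell-free DMEM with 10% FBS and fluorescence read directly. The blue channel used 405 nm excitation and 460 nm emission, with triamterene as the reference fluorophore.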
# [12] = qHTS assay to test for compound auto fluorescence at 535 nm (green) in HEK293 cell free culture (AID 720682)
# In short: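 Green-channel intensity (Ex/Em 485/535 nm) was recorded from compound-treated wells containing only DMEM with 10% FBS. Fluorescein provided the equivalency standard.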
# [13] = qHTS assay to test for compound auto fluorescence at 590 nm (red) in HEK293 cell free culture (AID 720683)
# In short: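 Cell-free wells of DMEM with 10% FBS received compound, and intrinsic fluorescence was read at excitation/emission 540/590 nm. Values expressed as equivalence to Rose Bengal sodium.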
# [14] = qHTS assay to test for compound auto fluorescence at 590 nm (red) in HepG2 cell free culture (AID 720684)
# In short: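 Compound was pinned into wells holding MEM with 10% FBS and no cells, and red fluorescence was read at Ex/Em 540/590 nm. Signal is expressed as auto fluorescence equivalency relative to Rose Bengal sodium.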
# [15] = qHTS assay to test for compound auto fluorescence at 460 nm (blue) in HepG2 cell free culture (AID 720685)
# In short: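 Compound (23 nL) or DMSO pinned into cell-free MEM with 10% FBS; blue fluorescence read at 405/460 nm excitation/emission, expressed as auto-fluorescence equivalency to triamterene.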
# [16] = qHTS assay to test for compound auto fluorescence at 535 nm (green) in HepG2 cell free culture (AID 720686)
# [17] = qHTS assay to test for compound auto fluorescence at 460 nm (blue) in HepG2 cells (AID 720687)
# In short: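 HepG2 cells in MEM with 10% FBS, attached overnight at 37 C, were exposed to compound or DMSO for 1 hr at 37 C, 5% CO2. Blue fluorescence was read at 405/460 nm, with triamterene as reference fluorophore.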
# [18] = qHTS assay to test for compound auto fluorescence at 590 nm (red) in HepG2 cells (AID 720674)
# In short: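 Seeding: 2,000 HepG2 cells/well, MEM/10% FBS, overnight 37 C. Dosing: compound vs DMSO. Incubation: 1 hr, 37 C, 5% CO2. Read: fluorescence 540 ex/590 em, Rose Bengal sodium as red reference.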
# [19] = target: Glucocorticoid receptor (Homo sapiens) (UniProt P04150); experiment: qHTS assay to identify small molecule agonists of the glucocorticoid receptor (GR) signaling pathway (AID 720691; active means well fitted activation curve with a large enough effect in the signal ratio in the repeat runs, not every such curve was filed as active; the % refers to the signal ratio)
# Sequence of Glucocorticoid receptor (Homo sapiens) (P04150 whole entry, looked up): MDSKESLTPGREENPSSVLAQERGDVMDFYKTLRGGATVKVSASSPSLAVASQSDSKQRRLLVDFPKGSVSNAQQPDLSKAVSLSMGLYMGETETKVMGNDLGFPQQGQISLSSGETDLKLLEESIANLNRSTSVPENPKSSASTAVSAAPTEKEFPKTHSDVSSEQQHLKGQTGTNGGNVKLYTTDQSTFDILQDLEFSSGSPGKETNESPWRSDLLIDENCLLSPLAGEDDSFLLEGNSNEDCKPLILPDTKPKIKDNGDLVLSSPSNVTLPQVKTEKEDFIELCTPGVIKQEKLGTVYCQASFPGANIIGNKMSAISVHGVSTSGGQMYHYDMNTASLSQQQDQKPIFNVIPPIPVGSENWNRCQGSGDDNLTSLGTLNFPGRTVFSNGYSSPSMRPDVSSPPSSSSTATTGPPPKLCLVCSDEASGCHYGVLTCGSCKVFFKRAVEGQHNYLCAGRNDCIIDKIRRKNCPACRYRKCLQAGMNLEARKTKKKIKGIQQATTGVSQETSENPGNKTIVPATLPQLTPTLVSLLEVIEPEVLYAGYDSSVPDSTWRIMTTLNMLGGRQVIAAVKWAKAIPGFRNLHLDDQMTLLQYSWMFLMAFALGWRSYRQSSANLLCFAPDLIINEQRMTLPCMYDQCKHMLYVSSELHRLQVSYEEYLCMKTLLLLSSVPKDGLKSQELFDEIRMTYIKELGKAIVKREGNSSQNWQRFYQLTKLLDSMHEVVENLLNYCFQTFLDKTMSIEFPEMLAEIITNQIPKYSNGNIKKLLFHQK
# In short: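 qHTS in GR-bla HeLa cells: 4 h settling at 37 C/5% CO2, 18 h compound incubation at 37 C, 2 h LiveBLAzer B/G FRET substrate at room temperature, fluorescence intensity measured.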
# [20] = target: Glucocorticoid receptor (Homo sapiens) (UniProt P04150); experiment: qHTS assay to identify small molecule antagonists of the glucocorticoid receptor (GR) signaling pathway (AID 720692; active means well fitted inhibition curve with a large enough effect in the signal ratio in the repeat runs, not every such curve was filed as active; the % refers to the signal ratio)
# In short: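 Inhibition of glucocorticoid signalling is measured in HeLa cells with a GRE-controlled beta-lactamase reporter; cells are co-treated with compound and 5 nM dexamethasone (final) for 18 h before FRET substrate readout.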
Structure (SMILES),Potency [1],Potency [2],Potency [3],Potency [4],Potency [5],Potency [6],outcome [7],outcome [8],outcome [9],outcome [10],outcome [11],outcome [12],outcome [13],outcome [14],outcome [15],outcome [16],outcome [17],outcome [18],outcome [19],Potency [20]
OCc1ccco1,inactive,inactive,inactive,inactive,inactive,inactive,inactive,inactive,inactive,inactive,inactive,inactive,inactive,inactive,inactive,inactive,inactive,,,
Nc1ncc([N+](=O)[O-])s1,inactive,inactive,inactive,inactive,inactive,,inactive,inactive,inactive,inactive,inactive,,inactive,inactive,inactive,inactive,inactive,inactive,inactive,inactive
N#CN=C(N)N,inactive,inactive,inactive,inactive,inactive,inactive,,inactive,inactive,inactive,inactive,inactive,inactive,inactive,inactive,inactive,inactive,,,
COC(=O)Nc1cccc(OC(=O)Nc2cccc(C)c2)c1,inactive,inactive,inactive,inactive,7.7 µM (active),2.73 µM (active) and 3.86 µM (active),,inactive,inactive,inactive,inactive,,inactive,inactive,inactive,inactive,inactive,,inactive,inactive
Cc1ccc(O)c(C)c1,inactive,inactive,inactive,inactive,inactive,inactive,,inactive,inactive,inactive,inactive,,inactive,inactive,inactive,inactive,inactive,,inactive,
C=CCN=C=S,inactive,inactive,inactive,inactive,inactive,inactive,inactive,inactive,inactive,inactive,inactive,inactive,inactive,inactive,inactive,inactive,inactive,,,
CC(=O)C1CCOC1=O (centres undefined),inactive,inactive,inactive,inactive,inactive,inactive,inactive,inactive,inactive,inactive,inactive,inactive,inactive,inactive,inactive,inactive,inactive,,inactive,inactive
c1ccc2c(c1)CCCC2,inactive,inactive,inactive,inactive,inactive,,inactive,inactive,inactive,inactive,inactive,inactive,inactive,inactive,inactive,inactive,inactive,inactive,inactive,
Nc1cccc(Cl)c1,inactive,inactive,inactive,inactive,inactive,inactive,inactive,inactive,inactive,inactive,inactive,inactive,inactive,inactive,inactive,inactive,inactive,,,
CCCCC(CC)C(=O)Cl (centres undefined),inactive,inactive,inactive,inactive,inactive,inactive,inactive,inactive,inactive,inactive,inactive,,inactive,inactive,inactive,inactive,inactive,,inactive,
CC(C)CCCCCCOC(=O)c1ccccc1C(=O)OCCCCCCC(C)C,inactive,inactive,inactive,inactive,inactive,inactive,inactive,inactive,inactive,inactive,inactive,inactive,inactive,inactive,inactive,inactive,inactive,,inactive,inactive
Cc1cc(O)ccc1Cl,inactive,inactive,inactive,inactive,inactive,10.6 µM (active) and 49.4 µM (active) and 27.3 µM (active),,inactive,inactive,inactive,inactive,,inactive,inactive,inactive,inactive,inactive,,inactive,inactive
Cl[C@H]1OCCO[C@@H]1Cl,inactive,inactive,inactive,inactive,inactive,inactive,inactive,inactive,inactive,inactive,inactive,inactive,inactive,inactive,inactive,inactive,inactive,,inactive,
C=CC(=O)OCCCCCC(C)C,inactive,inactive,inactive,inactive,inactive,inactive,inactive,inactive,inactive,inactive,inactive,inactive,inactive,inactive,inactive,inactive,inactive,,,
CNC(=O)O/N=C(\SC)C(=O)N(C)C,inactive,inactive,inactive,inactive,inactive,inactive,,inactive,inactive,inactive,inactive,,inactive,inactive,inactive,inactive,inactive,,,
COc1nc(NC(C)C)nc(NC(C)C)n1,inactive,inactive,inactive,inactive,inactive,inactive,,inactive,inactive,inactive,inactive,,inactive,inactive,inactive,inactive,inactive,,inactive,inactive
Cc1cccc(C)c1NC(=O)CN1CCCC1=O,inactive,inactive,inactive,inactive,inactive,inactive,inactive,inactive,inactive,inactive,inactive,inactive,inactive,inactive,inactive,inactive,inactive,,inactive,

Structure (SMILES),Potency [1],Potency [2],Potency [3],Potency [4],Potency [5],Potency [6],outcome [7],outcome [8],outcome [9],outcome [10],outcome [11],outcome [12],outcome [13],outcome [14],outcome [15],outcome [16],outcome [17],outcome [18],outcome [19],Potency [20]
Nc1ccc([As](=O)(O)O)cc1,inactive,inactive,inactive,inactive,inactive,inactive,,inactive,inactive,inactive,inactive,,inactive,inactive,inactive,inactive,inactive,,,
C=CC#N,inactive,inactive,inactive,inactive,inactive,inactive,inactive,inactive,inactive,inactive,inactive,inactive,inactive,inactive,inactive,inactive,inactive,,inactive,
CCOP(=S)(OCC)Oc1cc(C)nc(C(C)C)n1,inactive,inactive,inactive and 61.1 µM (active),inactive,inactive and 48.6 µM (active),inactive and 30.6 µM (active),inactive,inactive,inactive,inactive,inactive,inactive,inactive,inactive,inactive,inactive,inactive,,inactive,inactive
Clc1cnc(Oc2ccc(Oc3ncc(Cl)cc3Cl)cc2)c(Cl)c1,inactive,inactive,inactive,inactive,inactive,10.7 µM (active) and 48.6 µM (active),,inactive,inactive,inactive,inactive,inactive,inactive,inactive,inactive,inactive,inactive,,inactive,
CNC(=O)O/N=C/C(C)(C)SC,inactive,inactive,inactive,inactive,inactive,,inactive,inactive,inactive,inactive,inactive,inactive,inactive,inactive,inactive,inactive,inactive,inactive,inactive,
COP(=S)(OC)Oc1ccc(SC)c(C)c1,inactive,inactive,inactive,inactive,inactive and 24.3 µM (active),53.9 µM (active) and 27.3 µM (active),inactive,inactive,inactive,inactive,inactive,,inactive,inactive,inactive,inactive,inactive,,inactive,
ClCCOCCCl,inactive,inactive,inactive,inactive,inactive,inactive,,inactive,inactive,inactive,inactive,,inactive,inactive,inactive,inactive,inactive,,inactive,
CN(C)CCC#N,inactive,inactive,inactive,inactive,inactive,inactive,,inactive,inactive,inactive,inactive,inactive,inactive,inactive,inactive,inactive,inactive,,inactive,
Cl/C=C/Cl,inactive,inactive,inactive,inactive,inactive,inactive,,inactive,inactive,inactive,inactive,inactive,inactive,inactive,inactive,inactive,inactive,,inactive,
Nc1cc(Cl)cc(Cl)c1,inactive,inactive,inactive,inactive,inactive,inactive,inactive,inactive,inactive,inactive,inactive,inactive,inactive,inactive,inactive,inactive,inactive,,,
FC(F)(F)c1ccc(Cl)cc1,inactive,inactive,inactive,inactive,inactive,inactive,,inactive,inactive,inactive,inactive,,inactive,inactive,inactive,inactive,inactive,,inactive,
O=C(O)Cc1ccccc1,,inactive,inactive,inactive,inactive,inactive,,inactive,inactive,inactive,inactive,,inactive,inactive,inactive,inactive,inactive,,,
O=S(=O)(O)OOS(=O)(=O)O,,inactive,inactive,inactive,,,inactive,inactive,inactive,inactive,inactive,,inactive,inactive,inactive,inactive,inactive,inactive,,
CN1C(=O)CCS(=O)(=O)C1c1ccc(Cl)cc1 (centres undefined),,inactive,,inactive,inactive,inactive,,inactive,inactive,inactive,inactive,inactive,inactive,inactive,inactive,inactive,inactive,inactive,inactive,
CN(C)C(=O)Cl,,inactive,inactive,inactive,inactive,inactive,inactive,inactive,inactive,inactive,inactive,,inactive,inactive,inactive,inactive,inactive,inactive,inactive,
CC[N+](=O)[O-],inactive,inactive,inactive,inactive,inactive,,inactive,inactive,inactive,inactive,inactive,inactive,inactive,inactive,inactive,inactive,inactive,,inactive,
Sc1ccccc1,,inactive,inactive,inactive,inactive,inactive,inactive,inactive,inactive,inactive,inactive,,inactive,inactive,inactive,inactive,inactive,,inactive,
